Potency estimated from few doses data for three compounds are collected here from publication PMC11062922 (Nature Chemical Biology, 2023).

Like-named read-outs stand apart in the source and are kept apart here.

What all share (set-up): species or system human, MV4-11 + K-562 + COLO205 + SK-N-BE2 + OVCAR-8
The test system of experiment [1] is ACVR1. To be noted: read-out: apparent Kd; compound concentrations: 100 nM and 1000 nM (sheet 'Samples'), CATDS: 7.6276409382360397E-2; n = 1.
For experiment [2], the system named is ACVR2B. Particulars: read-out: apparent Kd; compound concentrations: 100 nM and 1000 nM (sheet 'Samples'), CATDS: 0.210677427457096; n = 1.
Experiment [3] relates to BCR. To be noted: read-out: apparent Kd; compound concentrations: 100 nM and 1000 nM (sheet 'Samples'), CATDS: 7.0620023573944493E-2; n = 1.
In experiment [4] the test system is FLT3. Particulars: read-out: apparent Kd; compound concentrations: 100 nM and 1000 nM (sheet 'Samples'), CATDS: 5.3612696826146597E-2; n = 1.
Experiment [5] relates to FLT4. Particulars: read-out: apparent Kd; compound concentrations: 100 nM and 1000 nM (sheet 'Samples'), CATDS: 5.6175855360763499E-2; n = 1.
Experiment [6] relates to FRK. To be noted: read-out: apparent Kd; compound concentrations: 100 nM and 1000 nM (sheet 'Samples'), CATDS: 7.6735011828902105E-2; n = 1.
Experiment [7] deals with FYN. To be noted: read-out: apparent Kd; compound concentrations: 100 nM and 1000 nM (sheet 'Samples'), CATDS: 5.82468241174715E-2; n = 1.
For experiment [8], the system named is GAK. To be noted: read-out: apparent Kd; compound concentrations: 100 nM and 1000 nM (sheet 'Samples'), CATDS: 5.5943535710341101E-2; n = 1.
Experiment [9] concerns IRAK3. To be noted: read-out: apparent Kd, compound concentrations: 100 nM and 1000 nM (sheet 'Samples'), n = 1.
The subject of experiment [10] is PIP4K2C. To be noted: read-out: apparent Kd; compound concentrations: 100 nM and 1000 nM (sheet 'Samples'), CATDS: 5.2092814624207201E-2; n = 1.
In experiment [11] the test system is RET. To be noted: read-out: apparent Kd; compound concentrations: 100 nM and 1000 nM (sheet 'Samples'), CATDS: 7.3825490143618097E-2; n = 1.
Experiment [12] has as its system RIPK2. To be noted: read-out: apparent Kd; compound concentrations: 100 nM and 1000 nM (sheet 'Samples'), CATDS: 0.18233295125810001; n = 1.
The test system of experiment [13] is STK11. To be noted: read-out: apparent Kd; compound concentrations: 100 nM and 1000 nM (sheet 'Samples'), CATDS: 4.7078768974871503E-2; n = 1.
The subject of experiment [14] is TGFBR2. To be noted: read-out: apparent Kd, n = 1.
Experiment [15] relates to ACVR1B. Particulars: read-out: apparent Kd; compound concentrations:100 nM and 1000 nM (sheet 'Samples'); n = 1.
The test system of experiment [16] is DAPK3. To be noted: read-out: apparent Kd; compound concentrations:100 nM and 1000 nM (sheet 'Samples'); n = 1.
Experiment [17] relates to PIK3CG. Particulars: read-out: apparent Kd; compound concentrations:100 nM and 1000 nM (sheet 'Samples'); n = 1.
For experiment [18], the system named is PKN3. To be noted: read-out: apparent Kd, n = 1.
Experiment [19] has as its system PRKD2. To be noted: read-out: apparent Kd; compound concentrations:100 nM and 1000 nM (sheet 'Samples'); n = 1.
The subject of experiment [20] is PRKD3. To be noted: read-out: apparent Kd; compound concentrations:100 nM and 1000 nM (sheet 'Samples'); n = 1.
For experiment [21], the system named is ADCK1. Particulars: read-out: apparent Kd; compound concentrations: 100 nM and 1000 nM (sheet 'Samples'), CATDS: 1.95230654661257E-2; n = 1.
Experiment [22] concerns AKT1. Particulars: read-out: apparent Kd; compound concentrations: 100 nM and 1000 nM (sheet 'Samples'), CATDS: 2.9179929134034902E-2; n = 1.
Experiment [23] relates to AKT2. To be noted: read-out: apparent Kd; compound concentrations: 100 nM and 1000 nM (sheet 'Samples'), CATDS: 2.7091450445171202E-2; n = 1.
For experiment [24], the system named is CDC42BPA. Particulars: read-out: apparent Kd; compound concentrations: 100 nM and 1000 nM (sheet 'Samples'), CATDS: 1.9780691565578001E-2; n = 1.
For experiment [25], the system named is CDC42BPB. To be noted: read-out: apparent Kd; compound concentrations: 100 nM and 1000 nM (sheet 'Samples'), CATDS: 1.71408665149138E-2; n = 1.
Experiment [26] relates to CDK17. Particulars: read-out: apparent Kd; compound concentrations: 100 nM and 1000 nM (sheet 'Samples'), CATDS: 1.7217162863952602E-2; n = 1.
Experiment [27] relates to CIT. To be noted: read-out: apparent Kd; compound concentrations: 100 nM and 1000 nM (sheet 'Samples'), CATDS: 2.24347173261998E-2; n = 1.
The subject of experiment [28] is GSK3A. Particulars: read-out: apparent Kd; compound concentrations: 100 nM and 1000 nM (sheet 'Samples'), CATDS: 4.2719516683869502E-2; n = 1.
Experiment [29] deals with GSK3B. To be noted: read-out: apparent Kd; compound concentrations: 100 nM and 1000 nM (sheet 'Samples'), CATDS: 3.83672032367414E-2; n = 1.
Experiment [30] has as its system IKBKE. Particulars: read-out: apparent Kd; compound concentrations: 100 nM and 1000 nM (sheet 'Samples'), CATDS: 1.7325644717854999E-2; n = 1.
The test system of experiment [31] is JAK2. Particulars: read-out: apparent Kd; compound concentrations: 100 nM and 1000 nM (sheet 'Samples'), CATDS: 0.192481748469752; n = 1.
Experiment [32] concerns LATS1. To be noted: read-out: apparent Kd; compound concentrations: 100 nM and 1000 nM (sheet 'Samples'), CATDS: 3.9734792534973799E-2; n = 1.
Experiment [33] relates to MARK2. Particulars: read-out: apparent Kd; compound concentrations: 100 nM and 1000 nM (sheet 'Samples'), CATDS: 2.5049968914142899E-2; n = 1.
The test system of experiment [34] is MARK3. To be noted: read-out: apparent Kd; compound concentrations: 100 nM and 1000 nM (sheet 'Samples'), CATDS: 2.50648330516796E-2; n = 1.
Experiment [35] has as its system MARK4. To be noted: read-out: apparent Kd; compound concentrations: 100 nM and 1000 nM (sheet 'Samples'), CATDS: 2.22913749693762E-2; n = 1.
In experiment [36] the test system is MTOR. Particulars: read-out: apparent Kd; compound concentrations: 100 nM and 1000 nM (sheet 'Samples'), CATDS: 2.8143895354302499E-2; n = 1.
Experiment [37] relates to PAK4. To be noted: read-out: apparent Kd; compound concentrations: 100 nM and 1000 nM (sheet 'Samples'), CATDS: 7.9705302542388501E-2; n = 1.
For experiment [38], the system named is PAK6. To be noted: read-out: apparent Kd; compound concentrations: 100 nM and 1000 nM (sheet 'Samples'), CATDS: 0.106835733020908; n = 1.
For experiment [39], the system named is PI4KB. To be noted: read-out: apparent Kd; compound concentrations: 100 nM and 1000 nM (sheet 'Samples'), CATDS: 2.3618528560732301E-2; n = 1.
In experiment [40] the test system is PIK3CA. To be noted: read-out: apparent Kd; compound concentrations: 100 nM and 1000 nM (sheet 'Samples'), CATDS: 5.0539059632895601E-2; n = 1.
Experiment [41] deals with PIK3CD. Particulars: read-out: apparent Kd; compound concentrations: 100 nM and 1000 nM (sheet 'Samples'), CATDS: 6.1879573349501601E-2; n = 1.
Experiment [42] concerns PIM2. Particulars: read-out: apparent Kd; compound concentrations: 100 nM and 1000 nM (sheet 'Samples'), CATDS: 1.8579492636517099E-2; n = 1.
Experiment [43] concerns PKN1. To be noted: read-out: apparent Kd; compound concentrations: 100 nM and 1000 nM (sheet 'Samples'), CATDS: 3.3974214988559501E-2; n = 1.
Experiment [44] concerns PKN2. Particulars: read-out: apparent Kd; compound concentrations: 100 nM and 1000 nM (sheet 'Samples'), CATDS: 1.8056964738192099E-2; n = 1.
The subject of experiment [45] is PRKACA. To be noted: read-out: apparent Kd; compound concentrations: 100 nM and 1000 nM (sheet 'Samples'), CATDS: 2.14323323603763E-2; n = 1.
Experiment [46] concerns PRKACB. To be noted: read-out: apparent Kd; compound concentrations: 100 nM and 1000 nM (sheet 'Samples'), CATDS: 2.3381704422051099E-2; n = 1.
Experiment [47] concerns PRKACG. To be noted: read-out: apparent Kd; compound concentrations: 100 nM and 1000 nM (sheet 'Samples'), CATDS: 2.46536070948064E-2; n = 1.
In experiment [48] the test system is PRKAG1. Particulars: read-out: apparent Kd; compound concentrations: 100 nM and 1000 nM (sheet 'Samples'), CATDS: 2.0047926729344401E-2; n = 1.
The mark [49] stands for this setting: compound concentrations:100 nM and 1000 nM (sheet 'Samples').

Take `Cc1ccc(Nc2ccnc(Nc3cccc(C(N)=O)c3)n2)cc1O.Cl` [GW575808A]: the potency estimated from few doses in experiment [1] is 534 nM; in experiment [2] it was 77 nM; in experiment [3], 645 nM; in experiment [4], 1450 nM; in experiment [5], 1240 nM; in experiment [6], 526 nM. Moreover, the potency estimated from few doses in experiment [7] was 1100 nM; in experiment [8], 1250 nM; in experiment [9] (CATDS: 6.2537206863604394E-2), 894 nM; in [10], 1610 nM; in [11], 578 nM; in experiment [12], 96.9 nM. Moreover, the potency estimated from few doses in experiment [13] was 2430 nM; in [14] (compound concentrations: 100 nM and 1000 nM (sheet 'Samples'), CATDS: 0.25024360667503898), 59.4 nM.
For `Cc1csc(-c2nc(Nc3ccncc3)c3ccccc3n2)n1` [GW869640X], the potency estimated from few doses in [15] was 17.6 nM; in experiment [16], 1290 nM; in [17] it was 1460 nM; in [18] (setting [49]), 939 nM; in experiment [19], 191 nM; in experiment [20], 504 nM. Moreover, the potency estimated from few doses in experiment [14] (setting [49]) is 750 nM.
With `CCn1c(-c2nonc2N)nc2c(C#CC(C)(C)O)ncc(OCC3CCNCC3)c21.O=C(O)C(F)(F)F` [GSK554170A], the potency estimated from few doses in [21] is 1500 nM; in experiment [22] it was 520 nM; in experiment [23] it was 616 nM; in [24] it was 1440 nM; in [25] it was 2430 nM; in experiment [26] it was 2390 nM. The potency estimated from few doses in [27] is 993 nM; in experiment [28], 240 nM; in experiment [29] it was 295 nM; in experiment [30] it was 2320 nM; in [9] (CATDS: 2.0418472541538401E-2) it was 1310 nM; in [31] it was 25.1 nM. Further, the potency estimated from few doses in [32] is 275 nM; in experiment [33], 744 nM; in experiment [34], 743 nM; in experiment [35], 1010 nM; in experiment [36] it was 564 nM; in experiment [37], 84.6 nM. The potency estimated from few doses in experiment [38] was 55.1 nM; in experiment [39], 865 nM; in experiment [40], 178 nM; in experiment [41], 126 nM; in experiment [42], 1780 nM; in experiment [43], 375 nM. Also, the potency estimated from few doses in experiment [44] was 1980 nM; in experiment [18] (compound concentrations: 100 nM and 1000 nM (sheet 'Samples'), CATDS: 6.5050017907180402E-2), 116 nM; in experiment [45], 1130 nM; in experiment [46] it was 888 nM; in [47], 775 nM; in experiment [48], 1380 nM.
